# Inconclusive results are not listed. A call without a number means that no potency is given here. The source made the active and inactive calls. The call rests on the fitted dose curve.
# Assay: qHTS for Inhibitors of Cell Surface uPA Generation: Wild-type Protective Antigen (WT-PrAg) Counterscreen for Cherry-picked Compounds
# Conditions: cells, WT protective antigen toxicity counterscreen; series mostly up to 115 µM
row,SMILES,Potency
1,C=C(C)C(=O)O[C@H]1C/C(C)=C\C(=O)/C=C(\C)[C@H](O)[C@@H]2OC(=O)C(=C)[C@@H]21,inactive
2,CSc1nc(N)nc2c1ncn2CC(=O)NCC1CCCO1 (stereo not given),inactive
3,CN(C)CCNC(=O)Nc1ccc([N+](=O)[O-])cc1,inactive
4,CC(C)CCN1C(=O)c2ccc(-c3nc4ccccc4c(=O)o3)cc2C1=O,inactive
5,COc1ccc(C(=O)NCC(=O)N/N=C/c2c(C)[nH]c3ccccc23)cc1,inactive
6,Cc1nc(NC2CCCCC2)c2nnn(Cc3ccccc3Cl)c2n1,inactive
7,CCOC(=O)N1CCN(C(=O)c2ccc3c(c2)sc2nc(-c4ccc(OC)cc4)cn23)CC1,inactive
8,COCCN(CCOC)c1nc(-c2ccc(C)cc2)nc2ccccc12,inactive
9,CC(=O)NS(=O)(=O)c1ccc(NC(=O)c2cccc(OCc3c(C)noc3C)c2)cc1,inactive
10,[N-]=[N+]=NC1C[C@H](n2ccc(=O)[nH]c2=O)O[C@@H]1CO (stereo not given in full),inactive
11,O=C(CN(c1ccccc1F)S(=O)(=O)c1ccccc1)Nc1ccc2c(c1)OCCO2,inactive
12,CC(=O)c1ccc(N2CCN(C(=S)NCc3ccco3)CC2)cc1,inactive
13,COc1ccc(C(CNC(=O)C(C)Oc2ccc(Br)cc2)N2CCCC2)cc1 (stereo not given),inactive
14,Cc1ccc(-n2ncc(C(=O)NC3CC3)c2C2CCN(C(=O)OC(C)(C)C)CC2)cc1,inactive
15,CC(C)NCC1CCc2cc(CO)c([N+](=O)[O-])cc2N1 (stereo not given),inactive
16,O=[N+]([O-])c1ccc(-c2cn3c(n2)SCC3)cc1,inactive
17,COc1ccccc1N1CCN(C(=O)CCC(=O)N2CCN(c3ccc(F)cc3)CC2)CC1,inactive
18,CCc1ccc(S(=O)(=O)NCCc2cn3cccc(C)c3n2)s1,inactive
19,Cc1ccccc1NC1c2ccccc2C(=O)N1Cc1ccco1 (stereo not given),inactive
20,CNC(=S)N1C2CCCC1CC(NC(=O)c1ccc(F)cc1)C2 (stereo not given),inactive

row,SMILES,Potency
1,Cc1cc(N2C(=O)C(O)=C(C(=O)c3ccco3)C2c2ccc(Cl)cc2)no1 (stereo not given),inactive
2,CCOC(=O)[C@H]1[C@H]2COc3ccc(Br)cc3[C@@H]2N2C(=O)c3c(C)cc(C)cc3NC(=O)[C@@]12C,inactive
3,NS(=O)(=O)c1ccc(CCNC(=O)c2ccc(Cl)s2)cc1,inactive
4,Cc1ccn(CCC(=O)N2CCc3ccccc32)n1,inactive
5,CCCCN(CC(=O)Nc1cccc(S(=O)(=O)N2CCCC2)c1)Cc1nc2ccccc2c(=O)[nH]1,inactive
6,O=C(NCC1CCCO1)c1ccc(NC(=O)c2ccc([N+](=O)[O-])cc2)cc1 (stereo not given),inactive
7,COc1cc(NC(=O)COC(=O)c2cc(S(=O)(=O)N3CCCCC3)ccc2Cl)c(C)cc1[N+](=O)[O-],inactive
8,COc1cc(C2/C(=C(\O)c3ccc4c(c3)CC(C)O4)C(=O)C(=O)N2CC2CCCO2)cc(OC)c1OC (stereo not given),inactive
9,O=C(Cn1cnc2c(OCc3ccccc3)ncnc21)NCCCN1CCCC1=O,inactive
10,COCCN(C(=O)c1ccc(OC2CCN(S(=O)(=O)N(C)C)CC2)cc1)C(C)C,inactive
11,CCc1ccccc1N(CC(=O)N1CCCC1)S(C)(=O)=O,inactive
12,CCOc1ccc(OCC)c(NC(=O)c2ccc(CNc3c(N4CCCC4)c(=O)c3=O)cc2)c1,inactive
13,COC(C[C@H](O)[C@H](C)[C@@H](O)COCc1ccccc1)OC,inactive
14,CC(=O)c1ccc(N=C2SCCCN2C(=O)C2CCCCC2)cc1,inactive
15,O=C(Cc1ccccc1)Nc1ccc(NC(=O)c2ccccc2)c(Cl)c1,inactive
16,CC(=O)c1cnc2nc(SCc3cccc(C)c3)nn2c1C,inactive
17,CCOC(=O)C1CCN(CC(=O)Nc2cc(C)nn2-c2nc3ccccc3s2)CC1,inactive
18,CCOc1cc(C)c(S(=O)(=O)N2CCCCC2)cc1C,inactive
19,CCC(C)C(NC(=O)c1ccccc1)C(=O)Nc1ccc(S(=O)(=O)Nc2cc(C)nc(C)n2)cc1 (stereo not given),inactive
20,COC(=O)[C@]1(Cc2ccccc2)N[C@H](CN(C)C(=O)c2ccccc2)[C@@H]2C(=O)N(Cc3ccccc3)C(=O)[C@@H]21,inactive

# Reference: PubChem BioAssay AID720518 (National Center for Advancing Translational Sciences (NCATS), 2013)
